Test results from PubChem BioAssay (NCI).
This is part of a sample that, as a whole, favours compounds with a hit. Of some 83,000 tested, about 20% had one in any assay.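 Testing used 96-well plates and a 48-hour single-concentration exposure. Example: -40 means 40% of the starting cells died.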 Unmarked numbers belong to inactive results. Active and inactive are the calls of the source.

These compounds were tested on OVCAR-5 ovarian (assay: NCI-60 one-dose screen, 48 h (100 = growth as untreated, 0 = no growth, -100 = all killed)). Settings: 10 µM unless noted.
Procedure: Growth inhibition of the OVCAR-5 human tumor cell line is measured as a screen for anti-cancer activity. Cells are grown in 96 well plates and exposed to the test compound for 48 hours. Compounds are tested at a single concentration, which is 10^-5 M for most compounds. The reported endpoint is percent growth (GI% or GIPRCNT), where numbers from 0 - 100% represent growth inhibition, and numbers from -100% - 0 represent cell death. For example, a value of 40 represents 60% growth inhibition. A value of 0 means no net growth occurred over the course of the experiment. A value of -40 indicates 40% of cells at the beginning of the experiment died by the end of the experiment. A value of -100 means all cells are dead at the end of the experiment.
NCI-60 Human Tumor Cell Lines Screen was performed using the standard one-dose NCI protocol, which is described in more detail at https://dtp.cancer.gov/discovery_development/nci-60/default.htm.
Compounds with GIPRCNT values below 10 were considered active. Activity score was based on GIPRCNT using the following formula: […]
Score is 0 for GIPRCNT values of 100 or above, 50 for GIPRCNT values of 0, and 100 for GIPRCNT values of -100.

SMILES	growth
O=C(NOC1OC(CO)C(O)C(O)C1O)Nc1ccccc1 (stereo not given)	100%
COc1ccc(/C(=C/c2cc(OC)c(OC)c(OC)c2)[N+](=O)[O-])cc1	98.6%
O=C(Nc1ccc(-n2ccc3c(NC(=O)c4ccccc4)ncnc32)cc1)Nc1ccc(Cl)c(C(F)(F)F)c1	17.8%
CC(C)(C)OC(=O)N1CCN(CCn2cc(C(F)(F)F)c3c(Cl)ncnc32)CC1	108%
CCCCOc1nc2ccc(Cl)cc2cc1/C=C/C(=O)/C=C/c1ccc(Cl)cc1	107%
N#Cc1c(N)nc2c(c1N)C(c1ccc(Cl)cc1)C1=C(CCCC1=O)N2c1sc2c(c1C#N)CCCC2 (stereo not given)	74.8%
COc1ccc(OC)c(NCC(=O)n2nc(/C=C\c3ccc(O)c(OC)c3)cc2/C=C\c2ccc(O)c(OC)c2)c1	25.3%
Nc1ccc(S(=O)(=O)Nc2cc(I)cc(I)c2)cc1	86.5%
COc1ccc(C(=O)NC(=O)Nc2ccc3c(c2)NC(=O)/C3=C\c2[nH]c(C)c(CCC(=O)O)c2C)c(F)c1	64.4%
N#CC1=C(N)Oc2c(ccc3ccccc23)C1c1cc(=O)oc2ccc(Cl)cc12 (stereo not given)	51.6%
O=C(Nc1ccc(-n2cc(-c3ccncc3)c(-c3ccc(O)c(Cl)c3)n2)cc1)c1cc(Cl)cc(Cl)c1	71.4%
O=C(Nc1ccc(-n2ccc3c(NC(=O)c4ccccc4)ncnc32)cc1)Nc1ccc(Cl)c(Cl)c1	39.6%
O=c1c2ccccc2sc2c(NCCN3CCOCC3)nc3ccccc3c12	84.9%
CCc1c(C)c2cc3c(c(C)c2oc1=O)OCC(=O)N3	77.9%
COc1ccc(/C=C/C(=O)c2ccc(NC(=O)CSc3nnc(-c4cc(OC)c(OC)c(OC)c4)o3)cc2)cc1	7.48% (active)
O=C(Nc1ccc(-n2cc(-c3ccncc3)c(-c3ccc(O)c(Cl)c3)n2)cc1)c1ccc(Cl)c(Cl)c1	71.2%
Cc1cccc(NCS(=O)(=O)O)c1	107%
COc1ccc(CNc2nc3ccccc3c3c(=O)c4ccccc4sc23)cc1OC	97.2%
CC(C(C(=O)N1CCCCC1)N1CCCCC1)N1CCCCC1 (stereo not given)	117%
COc1ccc2c(c1)OC(N)=C(C#N)C2c1ccc(F)cc1 (stereo not given)	56.4%

SMILES	growth
C=C1C(=O)O[C@H]2[C@H]1CC/C(COC(=O)c1cc(OC)c(OC)c(OC)c1)=C\CC[C@@]1(C)O[C@@H]21	-12.4% (active)
COC(OC)C1(c2ccccc2)NC(=O)NC1=O (stereo not given)	122%
O=C(Nc1ccc(-n2cc(-c3ccncc3)c(-c3ccc(O)c(Cl)c3)n2)cc1)c1ccc(Cl)c(C(F)(F)F)c1	61.6%
COc1cc2ncn3c(=O)c4c5c(sc4nc3c2cc1OC)CCCCC5	98.6%
COc1ccccc1C(OC(C)=O)OC(C)=O	112%
O=C(Nc1ccc(-n2ccc3c(NC(=O)c4ccccc4)ncnc32)cc1)c1cccc(C(F)(F)F)c1	62.3%
CCn1cc(/C=C2\Oc3cc(OCC#N)ccc3C2=O)c2cc(OC)ccc21	62.1%
c1ccc2c(c1)Oc1cccnc1-n1nccc1-2	107%
Cc1[nH]c2ccc(F)cc2c1CCNC(=O)C1CCN(C(=O)c2ccc(-c3ccccc3)cc2)CC1	90.1%
COC(=O)c1ccc2c(c1)Oc1ccc(Cl)cc1-c1cc(C)nn1-2	91.2%
COc1cc(CN(c2ccc(Cl)cc2)C2OC(=O)c3ccccc32)cc(OC)c1OC (stereo not given)	63.5%
CN(C)CCCOc1c(Br)cc(/C=C/C(=O)N(C)CCc2cc(Br)c(OCCCN(C)C)c(Br)c2)cc1Br	79.1%
CC(C)Cn1cnc2c3ccccc3nc(NCn3nc(-c4cc(Cl)cc(Cl)c4Cl)oc3=S)c21	88.3%
O=C(NCCNc1nccc(-c2c(-c3cccc(O)c3)nc3sccn23)n1)c1cccc(C(F)(F)F)c1	113%
COc1cc(NC(=O)C#Cc2ccccc2)c(OC)cc1Cl	79.4%
C=C1C(=O)O[C@H]2[C@H]1CC/C(COC(=O)c1ccc(C#N)cc1)=C\CC[C@@]1(C)O[C@@H]21	34.5%
COc1cc(NC(C)CCCN2C(=O)c3ccccc3C2=O)c2nc(C)ccc2c1OC (stereo not given)	100%
COc1ccc(-c2nnc(SCC(=O)Nc3ccc(C(=O)/C=C/c4ccc(OC)c(OC)c4)cc3)o2)cc1	124%
COc1ccc2c(c1)/C(=C/c1c(-c3cc(OC)c(OC)c(OC)c3Br)nc3sccn13)C(=O)N2	105%
O=[N+]([O-])c1ccccc1NC1c2ccccc2Oc2ccccc21	76.8%
